Molecules are shown by their SMILES. About 83,000 compounds went through this panel and 20% of them were active in at least one assay; those are over-represented in the sample as a whole.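 96-well plates, one dose, 48 hours. Percent growth reported; active if below 10.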 Calls of active or inactive are those of the source.

For one test, the system named is T-47D breast. Nature of the test: NCI-60 one-dose screen, 48 h (100 = growth as untreated, 0 = no growth, -100 = all killed). Conditions: 10 µM unless noted.
As to `Cc1cc(NCCCNc2ccnc3cc(Cl)ccc23)nc(N2CCN(C)CC2)n1`, the growth was 81.4% (inactive).
The same measure, in the same setting: for `CCCc1cc(=O)n2c(C(=O)Nc3ccccc3OC)c(C(=O)Nc3ccc(F)cc3)sc2n1` the value was 85.4% [30 µM] (inactive); for `N#Cc1cccc(/C=C(/C(=O)c2ccccc2)c2ccccc2)c1`, 74.4% (inactive); for `CCC1(c2ccccc2)Oc2ccccc2-n2c(C#N)c3ccccc3c2C1=O` (centres undefined), 91.7% (inactive).
As to `C/C(=N/N=C(N)N)c1ccc(N)cc1`, the growth was 94.7% (inactive).
For the compound `CC(C)c1nc(N(C)S(C)(=O)=O)nc(-c2ccc(F)cc2)c1/C=C/[C@@H](O)C[C@@H](O)CC(=O)O`, the growth is 99.4% (inactive).
For `COc1ccc(/C=C(\C#N)c2ccccc2)cc1`, the growth is 88.6% (inactive).
Still for that read-out and setting: for `Fc1ccc([C@@H]2CCNC[C@H]2COc2ccc3c(c2)OCO3)cc1` the value was 63.7% (inactive); for `COc1cc(/C=C/C(=O)c2c(-c3ccc(F)cc3)nc3sc(C)nn23)cc(OC)c1OC`, -8.41% (active).
On to `CCC(C)CC(CC)NCCN1CCN(C(CC)CC(C)CC)C1=S` (centres undefined), for which the growth was -9.85% (active).
In the case of `COc1cccc(-c2nnc(N)o2)c1`, the growth is 97.7% (inactive).
In the case of `CCCCSc1cc(C)nc(N)n1`, the growth is 96.4% (inactive).
For `Cc1ccsc1/C=C/C1=NCCCN1C`, the growth is 93.9% (inactive).
Turning to `Nc1c2ccccc2nc2ccccc12` (tested in a mixture with another compound), the growth is 28.9% (inactive).
Take `COc1cc(/C=C/C(=O)c2c(-c3ccc(Cl)cc3)nc3sc(C)nn23)cc(OC)c1OC`: the growth is 19.3% (inactive).
Same read-out and setting: for `CCCCc1nc(Cl)c(CO)n1Cc1ccc(-c2ccccc2-c2nn[nH]n2)cc1` the value was 110% (inactive); for `CN(CCOc1ccc(CC2SC(=O)NC2=O)cc1)c1ccccn1` (centres undefined), 102% (inactive); for `N#Cc1c2ccccc2c2n1-c1ccccc1OC(c1ccccc1)C2=O` (centres undefined), 23.2% (inactive).
`Nc1nc(N)c([N+](=O)[O-])c(=O)[nH]1`: the growth is 92.2% (inactive).
In the case of `Cc1c(C(N)=O)sc2ncn(Cc3ccccc3)c(=O)c12`, the growth is 98.1% (inactive).
As to `CC(=O)O[C@H]1C(=O)[C@@]2(C)C([C@H](OC(=O)c3ccccc3)[C@]3(O)C[C@H](OC(=O)[C@H](O)[C@@H](NC(=O)c4ccccc4)c4ccccc4)C(C)=C1C3(C)C)[C@]1(OC(C)=O)CO[C@@H]1C[C@@H]2O` (some centres undefined), the growth is 47.3% (inactive).
`CC1(C)OC(=O)C(=Cc2ccccc2Br)C(=O)O1`: the growth was 102% (inactive).
For the compound `COC1CC2CCC(C)C(O)(O2)C(=O)C(=O)N2CCCCC2C(=O)OC(C(C)CC2CCC(O)C(OC)C2)CC(=O)C(C)C=C(C)C(O)C(OC)C(=O)C(C)CC(C)/C=C/C=C/C=C1C` (centres undefined), the growth was 31.1% (inactive).
For `COc1cc([C@@H]2c3cc4c(cc3C(O[C@@H]3O[C@@H]5CO[C@@H](c6cccs6)OC5[C@H](O)[C@H]3O)C3COC(=O)[C@@H]32)OCO4)cc(OC)c1O` (some centres undefined), the growth is -0.0776% (active).
Still for that read-out and setting: for `Cn1c(=O)c2nc(SCc3ccccc3)n(C)c2n(C)c1=O` the value was 98.4% (inactive); for `O=c1cc(-c2cccnc2)oc2c1ccc1ccccc12`, 81.6% (inactive); for `C/C(=N\N1CC(=O)NC1=O)c1ccc([N+](=O)[O-])o1`, 102% (inactive).
Consider `NC(N)=N/N=C(/c1ccccc1)c1ccc(Cl)cc1`, for which the growth is 64.5% (inactive).
For the compound `N#Cc1ccc(NC(=O)Nc2ccc(Oc3ccc(NC(=O)Nc4ccc(C#N)cc4)cc3)cc2)cc1`, the growth was 2.9% (active).
Regarding `Cc1c(NCc2nnc3n(Cc4ccccc4)c(=O)c4c5c(sc4n23)CCCC5)c(=O)n(-c2ccccc2)n1C`, the growth was 84% (inactive).
As for `O=C(Nc1ccc(OCc2nnc(-c3ccccc3)o2)c(F)c1)Nc1ccc(Cl)c(C(F)(F)F)c1`, the growth is 14.9% (inactive).
For `Cc1cc(N2CCOCC2)nc(N2CCOCC2)n1`, the growth was 98% (inactive).
On the same count and under the same terms, for `COc1cc2c(C#N)n3c(c2cc1OC)C(=O)C(c1ccccc1)Oc1ccccc1-3` (centres undefined) the value was 17.1% (inactive).
With `O=[N+]([O-])c1ccc(N/N=C\c2ccccc2[N+](=O)[O-])nc1`, the growth was 107% (inactive).
Consider `CO[C@H]1CC(O[C@@H]2/C(C)=C/C[C@@H]3C[C@@H](C[C@]4(CC[C@H](C)[C@@H](C5CCCCC5)O4)O3)OC(=O)[C@@H]3C=C(C)/C(=N/O)[C@H]4OC/C(=C\C=C\[C@@H]2C)[C@]43O)O[C@@H](C)C1O` (some centres undefined), for which the growth is -78.1% (active).
Consider `COc1ccc(OC)c(NC(=O)c2cc3oc4ccccc4c3cc2O)c1`, for which the growth was 74.4% (inactive).
Consider `C=C1CC[C@@H]2[C@](C)(COC(C)=O)[C@H](OC(C)=O)CC[C@@]2(C)[C@@H]1CC(Nc1ccc(S(=O)(=O)Nc2cc(C)on2)cc1)C1=CCOC1=O` (some centres undefined), for which the growth is 63.6% (inactive).

The next test relates to BT-549 breast. Described as above. Conditions: 10 µM unless noted.
For the compound `Cc1cc(NCCCNc2ccnc3cc(Cl)ccc23)nc(N2CCN(C)CC2)n1`, the growth is 95.6% (inactive).
Consider `CCCc1cc(=O)n2c(C(=O)Nc3ccccc3OC)c(C(=O)Nc3ccc(F)cc3)sc2n1`, for which the growth was -14.2% [30 µM] (active).
Turning to `N#Cc1cccc(/C=C(/C(=O)c2ccccc2)c2ccccc2)c1`, the growth was 26.7% (inactive).
The same measure, in the same setting: the value for `CCC1(c2ccccc2)Oc2ccccc2-n2c(C#N)c3ccccc3c2C1=O` (centres undefined) was 104% (inactive).
In the case of `C/C(=N/N=C(N)N)c1ccc(N)cc1`, the growth was 70.1% (inactive).
With `CC(C)c1nc(N(C)S(C)(=O)=O)nc(-c2ccc(F)cc2)c1/C=C/[C@@H](O)C[C@@H](O)CC(=O)O`, the growth is 103% (inactive).
For `COc1ccc(/C=C(\C#N)c2ccccc2)cc1`, the growth was 85.4% (inactive).
Take `Fc1ccc([C@@H]2CCNC[C@H]2COc2ccc3c(c2)OCO3)cc1`: the growth was 84.2% (inactive).
In the case of `COc1cc(/C=C/C(=O)c2c(-c3ccc(F)cc3)nc3sc(C)nn23)cc(OC)c1OC`, the growth was 12% (inactive).
Regarding `CCC(C)CC(CC)NCCN1CCN(C(CC)CC(C)CC)C1=S` (centres undefined), the growth was 78.6% (inactive).
For `COc1cccc(-c2nnc(N)o2)c1`, the growth was 87.4% (inactive).
Regarding `CCCCSc1cc(C)nc(N)n1`, the growth is 88.8% (inactive).
Turning to `Cc1ccsc1/C=C/C1=NCCCN1C`, the growth is 102% (inactive).
In the case of `Nc1c2ccccc2nc2ccccc12` (tested in a mixture with another compound), the growth was 57.3% (inactive).
Regarding `COc1cc(/C=C/C(=O)c2c(-c3ccc(Cl)cc3)nc3sc(C)nn23)cc(OC)c1OC`, the growth was 79.3% (inactive).
Take `CCCCc1nc(Cl)c(CO)n1Cc1ccc(-c2ccccc2-c2nn[nH]n2)cc1`: the growth was 106% (inactive).
For the compound `CN(CCOc1ccc(CC2SC(=O)NC2=O)cc1)c1ccccn1` (centres undefined), the growth is 104% (inactive).
For the compound `N#Cc1c2ccccc2c2n1-c1ccccc1OC(c1ccccc1)C2=O` (centres undefined), the growth is 9.32% (active).
For the compound `Nc1nc(N)c([N+](=O)[O-])c(=O)[nH]1`, the growth is 114% (inactive).
Consider `Cc1c(C(N)=O)sc2ncn(Cc3ccccc3)c(=O)c12`, for which the growth was 62.6% (inactive).
Regarding `CC(=O)O[C@H]1C(=O)[C@@]2(C)C([C@H](OC(=O)c3ccccc3)[C@]3(O)C[C@H](OC(=O)[C@H](O)[C@@H](NC(=O)c4ccccc4)c4ccccc4)C(C)=C1C3(C)C)[C@]1(OC(C)=O)CO[C@@H]1C[C@@H]2O` (some centres undefined), the growth was 30.5% (inactive).
For `CC1(C)OC(=O)C(=Cc2ccccc2Br)C(=O)O1`, the growth was 107% (inactive).
Regarding `COC1CC2CCC(C)C(O)(O2)C(=O)C(=O)N2CCCCC2C(=O)OC(C(C)CC2CCC(O)C(OC)C2)CC(=O)C(C)C=C(C)C(O)C(OC)C(=O)C(C)CC(C)/C=C/C=C/C=C1C` (centres undefined), the growth is 32.5% (inactive).
In the case of `COc1cc([C@@H]2c3cc4c(cc3C(O[C@@H]3O[C@@H]5CO[C@@H](c6cccs6)OC5[C@H](O)[C@H]3O)C3COC(=O)[C@@H]32)OCO4)cc(OC)c1O` (some centres undefined), the growth was -20.3% (active).
On to `Cn1c(=O)c2nc(SCc3ccccc3)n(C)c2n(C)c1=O`, for which the growth was 107% (inactive).
For `O=c1cc(-c2cccnc2)oc2c1ccc1ccccc12`, the growth is 81.1% (inactive).
Regarding `C/C(=N\N1CC(=O)NC1=O)c1ccc([N+](=O)[O-])o1`, the growth is 100% (inactive).
Consider `NC(N)=N/N=C(/c1ccccc1)c1ccc(Cl)cc1`, for which the growth was 70.2% (inactive).
For `N#Cc1ccc(NC(=O)Nc2ccc(Oc3ccc(NC(=O)Nc4ccc(C#N)cc4)cc3)cc2)cc1`, the growth was -15.5% (active).
For `Cc1c(NCc2nnc3n(Cc4ccccc4)c(=O)c4c5c(sc4n23)CCCC5)c(=O)n(-c2ccccc2)n1C`, the growth is 91.7% (inactive).
As for `O=C(Nc1ccc(OCc2nnc(-c3ccccc3)o2)c(F)c1)Nc1ccc(Cl)c(C(F)(F)F)c1`, the growth is 68.3% (inactive).
On to `Cc1cc(N2CCOCC2)nc(N2CCOCC2)n1`, for which the growth was 73.6% (inactive).
`COc1cc2c(C#N)n3c(c2cc1OC)C(=O)C(c1ccccc1)Oc1ccccc1-3` (centres undefined): the growth is -7.13% (active).
With `O=[N+]([O-])c1ccc(N/N=C\c2ccccc2[N+](=O)[O-])nc1`, the growth is 101% (inactive).
For the compound `CO[C@H]1CC(O[C@@H]2/C(C)=C/C[C@@H]3C[C@@H](C[C@]4(CC[C@H](C)[C@@H](C5CCCCC5)O4)O3)OC(=O)[C@@H]3C=C(C)/C(=N/O)[C@H]4OC/C(=C\C=C\[C@@H]2C)[C@]43O)O[C@@H](C)C1O` (some centres undefined), the growth is -88.3% (active).
Regarding `COc1ccc(OC)c(NC(=O)c2cc3oc4ccccc4c3cc2O)c1`, the growth was 89.1% (inactive).
Consider `C=C1CC[C@@H]2[C@](C)(COC(C)=O)[C@H](OC(C)=O)CC[C@@]2(C)[C@@H]1CC(Nc1ccc(S(=O)(=O)Nc2cc(C)on2)cc1)C1=CCOC1=O` (some centres undefined), for which the growth is 27.2% (inactive).

(Values after PubChem BioAssay (NCI).)
